Measured values as given in PubChem BioAssay AID1159580 (chemical genetic matrix, 2015).
Where “and” joins values, the source holds several entries; their conditions need not be identical. Equal values may be shown once. About 2,000 (36%) of roughly 5,500 compounds were called active. Roughly 18% stayed inconclusive and do not appear here. Rule as the data show it: active = normalized growth mostly below about 0.91 (no sharp cut-off); inconclusive = no clear call, values can overlap the other calls; inactive = mostly above about 0.92. The list shows a part of the results.

Experiment: chemical genetic growth profiling, strain panel (AID 1159580);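 also: tested at 20 µM; growth read once vehicle control cultures reached saturation at 30 °C; 1 = growth at the plate median or of vehicle wells; lower values mean less growth of the strain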
Conditions: S. cerevisiae deletion strains, growth OD

Measured: normalized growth

COc1ccc(C[C@H](N)C(=O)N[C@@H]2[C@@H](CO)OC(n3cnc4c(N(C)C)ncnc43)[C@@H]2O)cc1 (stereo partly specified)
inactive: locus YAL013W, strain DEP1, hits give low values 1.01 | locus YAL021C, strain ccr4, hits give low values 0.977 | locus YAL026C, strain drs2, hits give low values 0.996 | locus YAL030W, strain snc1, hits give low values 0.996 | locus YBL061C, strain skt5, hits give low values 0.996 | locus YBR009C, strain hhf1, hits give low values 0.988 | locus YBR021W, strain FUR4, hits give low values 1 | locus YBR023C, strain chs3, hits give low values 0.986 | locus YBR171W, strain sec66, hits give low values 0.976 | locus YBR229C, strain ROT2, hits give low values 1.01 | locus YBR231C, strain swc5, hits give low values 0.994 | locus YBR279W, strain paf1, hits give low values 0.992 | locus YCL011C, strain gbp2, hits give low values 1 | locus YCL016C, strain dcc1, hits give low values 1.01 | locus YCL029C, strain bik1, hits give low values 1.02 | locus YCL069W, strain vba3, hits give low values 0.992 | locus YCR088W, strain abp1, hits give low values 0.992 | locus YDL005C, strain med2, hits give low values 0.995 | locus YDL035C, strain GPR1, hits give low values 1 | locus YDL040C, strain nat1, hits give low values 1.01 | locus YDL074C, strain BRE1, hits give low values 0.988 | locus YDL101C, strain DUN1, hits give low values 1.01 | locus YDL134C, strain PPH21, hits give low values 1 | locus YDL185W, strain tfp1, hits give low values 1.02 | locus YDL192W, strain arf1, hits give low values 1.02 | locus YDR001C, strain nth1, hits give low values 0.982 | locus YDR069C, strain doa4, hits give low values 0.981 | locus YDR101C, strain arx1, hits give low values 1.02 | locus YDR137W, strain rgp1, hits give low values 1.01 | locus YDR150W, strain NUM1, hits give low values 1 | locus YDR159W, strain sac3, hits give low values 0.981 | locus YDR162C, strain NBP2, hits give low values 1.02 | locus YDR195W, strain ref2 0.969 | locus YDR297W, strain sur2, hits give low values 0.996 | locus YDR318W, strain mcm21, hits give low values 1.02 | locus YDR334W, strain swr1, hits give low values 0.977 | locus YDR335W, strain msn5, hits give low values 0.985 | locus YDR388W, hits give low values 1.02 | locus YDR392W, strain spt3, hits give low values 1.01 | locus YDR502C, strain sam2, hits give low values 1 | locus YEL003W, strain gim4, hits give low values 0.999 | locus YEL037C, strain rad23, hits give low values 1 | locus YEL061C, strain CIN8 (second series), hits give low values 0.99 | locus YEL061C, strain CIN8, hits give low values 1 | locus YER015W, strain faa2, hits give low values 0.991 | locus YER016W, strain bim1, hits give low values 1.01 | locus YER110C, hits give low values 1.02 | locus YER111C, strain swi4, hits give low values 0.977 | locus YER155C, strain BEM2 (second series), hits give low values 1.03 | locus YER155C, strain BEM2, hits give low values 1 | locus YER167W, strain BCK2, hits give low values 1.02 | locus YFR010W, strain ubp6, hits give low values 0.995 | locus YGL078C, strain dbp3, hits give low values 1.02 | locus YGL086W, strain mad1, hits give low values 1.02 | locus YGL167C, strain pmr1, hits give low values 1.01 | locus YGL173C, strain kem1, hits give low values 0.988 | locus YGL227W, strain vid30, hits give low values 0.992 | locus YGL240W, strain doc1, hits give low values 0.987 | locus YGL248W, strain PDE1, hits give low values 1.01 | locus YGL253W, strain hxk2, hits give low values 0.981 | locus YGR078C, strain PAC10, hits give low values 0.99 | locus YGR135W, strain pre9, hits give low values 1 | locus YGR229C, strain SMI1, hits give low values 0.996 | locus YGR252W, strain gcn5, hits give low values 1.06 | locus YHR013C, strain ard1, hits give low values 0.983 | locus YHR027C, strain rpn1, hits give low values 0.991 | locus YHR030C, strain SLT2, hits give low values 1.01 | locus YHR079C, strain IRE1 (second series), hits give low values 1.02 | locus YHR079C, strain IRE1, hits give low values 0.98 | locus YHR094C, strain hxt1, hits give low values 1.02 | locus YHR129C, strain ARP1, hits give low values 1.01 | locus YHR142W, strain chs7, hits give low values 1 | locus YHR200W, strain rpn10, hits give low values 1.03 | locus YIL066C, strain RNR3, hits give low values 1.02 | locus YIL073C, strain SPO22, hits give low values 1.06 | locus YIL125W, strain kgd1, hits give low values 1.01 | locus YIR030C, strain dcg1, hits give low values 1.02 | locus YJL092W, strain hpr5, hits give low values 0.988 | locus YJL095W, strain BCK1 (second series), hits give low values 1 | locus YJL095W, strain BCK1, hits give low values 0.997 and 0.996 | locus YJL115W, strain asf1, hits give low values 0.984 | locus YJL129C, strain trk1, hits give low values 0.987 | locus YJL134W, strain LCB3, hits give low values 1 | locus YJL154C, strain vps35, hits give low values 0.996 | locus YJL164C, strain tpk1, hits give low values 1.01 | locus YJL166W, strain qcr8, hits give low values 0.979 | locus YJL168C, strain set2, hits give low values 1.01 | locus YJL187C, strain SWE1 (second series), hits give low values 1.01 | locus YJL187C, strain SWE1, hits give low values 0.998 | locus YJR043C, strain POL32, hits give low values 0.995 | locus YJR066W, strain TOR1, hits give low values 0.937
